From PubChem
HCV inh = inhibitors of hepatitis C virus infection | Huh7.5.1 HCVcc-Cre infection, luciferase reporter, 44 h | Potency, µM (top dose mostly 41.8 µM), hits mostly inhibitors | hit rate 3.4% among 340,000 | AID 651820; active = well fitted inhibition curve with a large enough effect; inconclusive = small, poorly fitted or top-dose-only effect, or another doubt; inactive = no such curve, though single readings can be large or run the other way
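Compounds are dispensed onto cells plated 4 h earlier at 1,000 per well, with HCVcc-Cre virus (about 0.5 moi) added next. Following 44 h of culture, luminescent signal is measured for 15 sec after 15 min with substrate at room temperature.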
Vaccinia mCherry = inhibitors of vaccinia virus infection (mCherry reporter signal). Vaccinia virus mCherry reporter infection, fluorescence. Potency, µM (top dose mostly 36.5 µM), most hits filed as inhibitors. AID 720579. hit rate 0.63% among 310,000; calls by dose curve; tested in A549 cells; also: nearly all actives have a fitted effect of over 35% in size
Marburg entry inh = blocks Marburg virus binding to or entry into cells; Marburg virus pseudotyped entry inhibition, cell reporter; Potency, µM (doses to about 37.8 µM), actives largely listed as inhibitors; hit rate 1.8% among 300,000; AID 540276; calls by dose curve; tested in HEK293 cells
Vaccinia Venus = inhibitors of vaccinia virus (Venus reporter). Vaccinia virus Venus reporter expression, fluorescence. Potency, µM (series often up to 36.5 µM), actives largely listed as inhibitors. hit rate 0.46% among 330,000; calls by dose curve; tested in A549 cells; also: nearly all actives have a fitted effect of over 30% in size
HCMV inh = inhibitors of human cytomegalovirus; HFF cells, HCMV-luciferase reporter, 72 h; stronger effect = lower value; activity change, negative = inhibition, % at 57.5 µM; hit rate 4.5% among 410,000; in the data active = activity change below about -60%; inconclusive = no clear call, values can overlap the other calls; inactive = above about -39%
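Cell-based, HFFs, 1000 cells/well, 16 h 37C; cpds in DMSO + HCMV-luc, MOI 1 PFU/cell; 72 h 37C; OneGlo luminescence after 5 min RT; norm. to buffer vs Salinomycin 10uM.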
LASV entry inh = Lassa virus entry inhibition; Lassa virus pseudotype entry inhibition, cell reporter; Potency, µM (series often up to 37.9 µM), actives largely listed as inhibitors; hit rate 1.2% among 300,000; AID 540256; calls by dose curve; tested in HEK293 cells; also: nearly all actives have a fitted effect of over 50% in size
Hits are given with their value; i = inactive; ? = inconclusive; nt = no result shown; ! = not active in a repeat; [ ] = dose if it differs, or a comment. Sampled rows, rich in hits. Any-hit rate of the full collection: about 7.8%.

SMILES	HCV inh	Vaccinia mCherry	Marburg entry inh	Vaccinia Venus	HCMV inh	LASV entry inh
CC(=O)N1CCc2cc(Br)cc(S(=O)(=O)N3CCN(c4cccc(C)c4)C(C)C3)c21 (stereo not drawn)	nt	i	i	i	i	i
COc1cccc(/C=C2\SC(=S)N(CCC(=O)N3CCCCC3CCO)C2=O)c1 (stereo not drawn)	?	nt	nt	nt	-98	nt
CN(C)CC/C=C1/c2ccccc2Sc2ccc(Cl)cc21	14µM	i	nt	?	i	nt
COc1cccc(NC(=O)C(=O)NCCC2CCCCN2S(=O)(=O)c2ccccc2)c1 (stereo not drawn)	3.98µM	i	i	i	i	?
O=C(Oc1cccc(C(=S)N2CCOCC2)c1)c1ccc([N+](=O)[O-])cc1[N+](=O)[O-]	i	5.6µM	i	?	i	i
COc1ccc(NC(=S)NC(NC(=O)/C=C/c2ccccc2)C(Cl)(Cl)Cl)cc1 (stereo not drawn)	i	?	i	?	i	i
COc1cc(=O)n2c(c1C(=O)N(C)Cc1cscn1)CCN(C(=O)c1ccc(C)c(C)c1)CC2	nt	i	nt	i	nt	nt
Cc1cc(NC(=S)N(Cc2ccc(Cl)cc2)Cc2ccc(C(=O)O)cc2)ccc1Cl	i	nt	nt	nt	-62	nt
O=[N+]([O-])c1cccc(-c2nc3ccc([N+](=O)[O-])cc3[nH]2)c1	14.1µM	nt	?	nt	i	i
NC(=O)c1c(NC(=O)C2CCCO2)sc2c1CCCCC2 (stereo not drawn)	i	i	?	i	?	i
COc1ccc(NC(=O)C2CCN(c3cnccn3)CC2)cc1Cl	i	i	?	i	-60!	i
COc1ccc2[nH]c(C)c(CCNC(=S)Nc3cccc(C)c3)c2c1	i[8.37 µM]	?	?	?	?	?
CCn1cc(C(=O)N2CCN(c3ccc(C)cc3)C(C)C2)c(=O)c2cc(S(=O)(=O)N3CCCC3)ccc21 (stereo not drawn)	nt	i	i	i	i	i
COC(=O)[C@]1(Cc2ccccc2)N[C@H](c2ccc(-c3cccc(Cl)c3)c(OC)c2)[C@@H]2C(=O)N(C)C(=O)[C@@H]21	2.24µM	?	nt	?	i	nt
CCOc1ccccc1CNC(=O)c1[nH]c2ccccc2c1Sc1ccccc1	nt	i	i	i	i	i
c1ccc2c(C(c3c[nH]c4ccccc34)c3c[nH]c4ccccc34)c[nH]c2c1	nt	i	nt	i	nt	nt
O=C(CCNS(=O)(=O)c1ccc2c(c1)CCCC(=O)N2)NCc1ccc(Cl)cc1	nt	i	nt	i	i	i
CN1CCN(NC(=O)c2cn(-c3ccccc3)nc2-c2ccc(OC(F)F)cc2)CC1	i	i	7.1µM	i	i	i
O=C(Nc1cccc(F)c1)c1ccc(Br)o1	i[8.37 µM]	i	?	i	-96.9	i
O=S(=O)(c1ccc(-c2cnc(C3CC3)o2)cc1)N1CCN(c2cccc(Cl)c2)CC1	nt	i	nt	i	i	i
Cc1sc2ncnc(N3CCN(S(=O)(=O)c4ccccc4)CC3)c2c1C	11.2µM	i	i	i	nt	i
CCn1c(C(=O)N2CCCC(C(=O)N3CCN(c4cc(C)ccc4C)CC3)C2)cc2sccc21 (stereo not drawn)	nt	i	i	i	i	nt
Cc1cccc(C)c1N1C(=O)c2cccc([N+](=O)[O-])c2C1=O	i	i	i	i	-63	i
C=CCNc1nc(-c2ccc3c(c2)OCCO3)cs1	i	nt	nt	nt	i	nt
CCCCNc1ccc(/C=C2\C=Cc3ccccc32)cc1	nt	i	nt	i	nt	nt
SMILES	HCV inh	Vaccinia mCherry	Marburg entry inh	Vaccinia Venus	HCMV inh	LASV entry inh
O=C(Nc1ncccc1O)c1ccc2c(c1)OCCO2	i	?	?	i	i	?
COC(=O)c1[nH]c2ccc(C)cc2c1NC(=O)CN1CCN(c2ccccc2)CC1	?	?	?	?	-65	?
CSc1ccccc1NC(=O)COc1ccc(Cl)cc1Cl	?	i	?	i	?	i
O=C(C[n+]1cccc2cccc(O)c21)c1ccc2ccccc2c1	nt	i	nt	i	nt	nt
O=C(CCS(=O)(=O)c1cccs1)Nc1ccc(C(=O)Nc2ccccc2F)cc1	nt	i	i	i	i	i
O=C(CCc1ccccc1)NC(NC(=S)Nc1ccc(Cl)cc1)C(Cl)(Cl)Cl (stereo not drawn)	i	?	11µM	?	i	?
Cc1nc(-c2ccc(C)c(N3CCN(C(=O)Nc4ccccc4C(F)(F)F)CC3)c2)no1	nt	i	nt	i	i	i
